Assay results published in PubChem BioAssay AID463173 (ICCB-Longwood Screening Facility, Harvard Medical School, 2010).
In all, about 52,000 compounds went through this assay and about 1,700 (3.3%) were called active. No stated cut-off is given here; in the data, active means survival mostly below about 52% (no sharp cut-off); inactive means mostly above about 56%. Shown is part of a subset that was picked to be rich in actives.

What follows are compounds tested on Wild type (assay: growth inhibition of S. aureus wild type versus tarO mutant, primary screen, teichoic acid synthesis inhibitors, RN4220, OD600 (AID 463173)). Details: S. aureus RN4220 wild type/DeltatarO growth, OD600, 18 h, hits give low values, screened at 18.75 µg/mL (by protocol).
With COc1cccc(CNC(=O)C2CCN(c3ncccn3)CC2)c1 the survival was 102% (inactive).
With CCOC(=O)CSc1ncnc2c1c(-c1ccccc1)cn2-c1ccc(OC)cc1 the survival was 75% (inactive).
O=[N+]([O-])c1ccc(O)c(-c2ccnc3cc(-c4ccccc4)nn23)c1 was tested, and the survival was 29% (inactive).
In the case of COc1cc(-c2nnn(CC(=O)Nc3ccc(OC(F)(F)F)cc3)n2)cc(OC)c1OC, the survival is reported as 92% (inactive).
Cc1ccc2nc(N3CCN(c4ccccc4F)CC3)c3nnnn3c2c1 was tested, and the survival was 76% (inactive).
CC1=C(C(=O)Nc2ccccc2C)C(c2ccc[nH]2)n2ncnc2N1 (stereo not drawn) was tested, and the survival was 99% (inactive).
With Cc1ccc(CCNC(=O)Cn2ncc3c([nH]c4ccc(C)cc43)c2=O)cc1 the survival was 131% (inactive).
CCCc1cc(=O)oc2cc(C)c3c(-c4ccccc4)c(C)oc3c12 was tested, and the survival was 0% (active).
For N#Cc1c(-n2ncnc2-c2cccc(Br)c2)sc2c1CCCCC2, the survival was 45% (inactive).
In the case of Cc1ccc(OCCCCn2nnc3sc4c(c3c2=O)CCC(C)C4)cc1 (stereo not drawn), the survival is reported as 94% (inactive).
With CCn1ccc2cc(S(=O)(=O)N3CCC(C(=O)NCc4ccc(F)cc4)CC3)ccc21 the survival was 80% (inactive).
In the case of CCOc1ccccc1NC(=O)Cn1nnc(C(=O)NCc2ccc(F)cc2)c1N, the survival is reported as 101% (inactive).
In the case of CCOC(=O)c1c(NC(=O)COc2cc(C)ccc2C(C)C)sc(C)c1C, the survival is reported as 67% (inactive).
For COc1ccc(-n2c(SCC(=O)c3ccccc3)nc3c([nH]c4ccccc43)c2=O)cc1, the survival was 88% (inactive).
With CCCCN1C(C(=O)c2ccccc2)=C(OC(C)=O)c2ccccc2S1(=O)=O the survival was -2% (active).
With COC(=O)c1c(NC(=O)CCCOc2cccc(C)c2)sc2c1C(C(=O)OC)CC2 (stereo not drawn) the survival was -3% (active).
For CCOC(=O)Cn1c(=O)n(CC2CCCO2)c2nc(-c3ccccc3)nc(C(N)=O)c21 (stereo not drawn), the survival was 56% (inactive).
In the case of COc1ccccc1NC(=O)C(Cc1ccccc1)NS(=O)(=O)c1ccc2c(c1)CCN2C(C)=O (stereo not drawn), the survival is reported as 80% (inactive).
With CCOC(=O)c1cc2c(=O)n3ccccc3nc2n(Cc2ccco2)c1=NC(=O)c1ccc(C(C)(C)C)cc1 the survival was 72% (inactive).
With Cc1nn(C)c2c1c(-c1ccccc1)cc(=O)n2Cc1c(F)cccc1Cl the survival was -6% (active).
For COc1ccc(OC)c(NC(=O)Cn2cc(C(=O)c3ccc(Cl)cc3)c(=O)c3cc(OC)ccc32)c1, the survival was 68% (inactive).
In the case of Cc1ccccc1OCC(=O)Nc1sc2c(c1C(=O)OC(C)C)CCCC2, the survival is reported as 69% (inactive).
In the case of Cc1cccc(C)c1OC(=O)CSc1nnc(-c2cccs2)o1, the survival is reported as 83% (inactive).
